Screening data (PubChem BioAssay)
Rows were chosen to be rich in hits. Some 3.4% of all compounds tested hit in one or more screens of this group.
proKLK7 act = activates the human kallikrein-7 zymogen. purified proKLK7, EDANS-DABCYL substrate fluorescence; 100% is mature enzyme control, 0% vehicle. 370,000 tested, 0.9% active. activation, % at 7 µM;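 active = activation above the mean of all tested compounds plus 3 SD, computed per campaign excluding outliers beyond control limits, cut at about 13% in these data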
ADAM17 inh = inhibitors of human ADAM17 | 370,000 tested, 0.83% active | recombinant ADAM17, EDANS/DABCYL FRET peptide cleavage | AID 720648 | P78536 | inhibition, % at 6.95 µM;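 active = inhibition above the mean of compounds lying between control limits plus 3 SD, set per campaign, cut at about 8.5% in these data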
HGIII-sPLA2 inh = Blocks human group III sPLA2 activity; QFRET BODIPY PC-A2 liposome hydrolysis, fluorescence; inhibition, % at 12.2 µM; 370,000 tested, 0.56% active;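 active = inhibition above mean plus 3 SD of compounds lying within the high and low control bounds, cut at about 19% in these data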
PLC-beta3 inh = blocks human PLC-beta3 enzyme activity. Q01970. Purified PLC-beta3, fluorogenic substrate, fluorescence. inhibition, % at 12.2 µM. 370,000 tested, 0.18% active. AID 720704; in the data active = inhibition above about 11%
PLC-gamma1 inh = PLC-gamma1 (human) inhibition, primary screen; P19174; purified PLC-gamma1, fluorogenic substrate, fluorescence; inhibition, % at 12.2 µM; 370,000 tested, 0.84% active; AID 720700
ADAM10 inh = inhibits human ADAM10; O14672; recombinant ADAM10, EDANS/DABCYL FRET peptide cleavage, 3 h; inhibition, % at 7 µM; 370,000 tested, 0.62% active; AID 720582;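 active = inhibition above a per-campaign cutoff equal to the mean of compounds falling between control-based bounds plus 3 SD, cut at about 20% in these data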
Target sequence (O14672 214-748 limits assumed): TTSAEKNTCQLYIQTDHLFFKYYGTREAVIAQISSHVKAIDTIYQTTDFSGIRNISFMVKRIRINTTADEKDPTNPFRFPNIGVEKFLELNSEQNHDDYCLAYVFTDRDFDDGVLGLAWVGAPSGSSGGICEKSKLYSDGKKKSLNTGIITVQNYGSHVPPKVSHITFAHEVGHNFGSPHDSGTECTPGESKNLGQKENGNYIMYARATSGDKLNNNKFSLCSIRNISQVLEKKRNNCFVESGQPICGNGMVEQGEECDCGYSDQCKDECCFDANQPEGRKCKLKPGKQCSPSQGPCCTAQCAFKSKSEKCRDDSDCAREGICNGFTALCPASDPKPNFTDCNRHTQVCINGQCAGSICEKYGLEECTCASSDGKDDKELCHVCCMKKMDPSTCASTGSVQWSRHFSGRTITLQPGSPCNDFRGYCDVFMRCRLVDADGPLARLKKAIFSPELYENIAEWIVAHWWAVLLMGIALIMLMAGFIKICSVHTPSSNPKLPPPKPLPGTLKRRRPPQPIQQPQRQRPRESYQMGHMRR
PLCgamma1 ctr = inhibits human PLC-gamma1 in PLC-beta3 counter-screen; shares compounds with PLC-gamma1 inh; purified PLC-gamma1, fluorogenic substrate, fluorescence; AID 743258; 3,300 tested, 3.1% active; inhibition, % at 12.3 µM
PLCbeta3 conf = confirmation of human PLC-beta3 inhibitors | shares compounds with PLC-gamma1 inh | inhibition, % at 12.3 µM | AID 743261 | 3,300 tested, 1% active | purified PLC-beta3, fluorogenic substrate fluorescence; in the data active = inhibition above about 11%
Of the large screens only hits and unclear results are named; the others gave an inactive call (follow-up assays come after a bar, where shown); ! = a repeat was not active. Cut-off read from the data, not from the text of the source, unless noted: active = inhibition above about 9.5%; inactive = the rest.

COC(=O)C1CN(Cc2ccc(OC)cc2)CCS(=O)(=O)N1Cc1cn(Cc2ccc(Cl)cc2)nn1 (configuration not stated)	none
CC(Oc1ccc([N+](=O)[O-])cc1)C(=O)NCC1CCCO1 (configuration not stated)	PLC-gamma1 inh 11 | PLCgamma1 ctr inactive | PLCbeta3 conf inactive
COc1cccc(CNC(=O)[C@@H]2CCCN2C(=O)[C@H]2CCCCN2)c1	PLC-gamma1 inh 18 | PLCgamma1 ctr inactive | PLCbeta3 conf inactive
O=C(NC(=S)Nc1c(F)cc(F)cc1Br)c1ccc2c(c1)OCCO2	PLC-gamma1 inh 12.8 | PLCgamma1 ctr inactive | PLCbeta3 conf inactive
CCn1c(SCC(=O)c2ccc(-c3ccccc3)cc2)nnc1-c1ccccc1OC	none
CN(C)[C@@H]1CCN(c2cccc3c2S(=O)(=O)N2CC[C@@H](C2)O3)C1	none
CCC(C)n1c(SCC(=O)NCc2ccco2)nnc1-c1cccc(S(=O)(=O)N2CCOCC2)c1 (configuration not stated)	PLC-gamma1 inh 12.4 | PLCgamma1 ctr inactive | PLCbeta3 conf inactive
S=c1nc(C23CC4CC(CC(C4)C2)C3)[nH][nH]1	PLC-gamma1 inh 12 | PLCgamma1 ctr inactive | PLCbeta3 conf inactive
C/C(CC(=O)Nc1ccccc1C)=N\NC(=O)Cc1csc(N)n1	PLC-gamma1 inh 9.9 | PLCgamma1 ctr inactive | PLCbeta3 conf inactive
CCOC(=O)N1CCN(S(=O)(=O)c2ccc3c4c(cccc24)C(=O)N3)CC1	none
O=C(COC(=O)c1n[nH]c2ccccc12)Nc1ccc(S(=O)(=O)N2CCCC2)cc1	PLC-gamma1 inh 11 | PLCgamma1 ctr inactive | PLCbeta3 conf inactive
COc1cc(-c2ccc(NC(=O)CN3CCC(C)CC3)c(OC)c2)ccc1NC(=O)CN1CCC(C)CC1	PLC-gamma1 inh 10 | PLCgamma1 ctr inactive | PLCbeta3 conf inactive
COc1ccc(S(=O)(=O)N(C)C[C@H]2OCCCC[C@H](C)Oc3ccc(NC(=O)Nc4ccc(F)cc4)cc3C(=O)N([C@H](C)CO)C[C@H]2C)cc1	none
N#CCC[C@@H]1CC[C@]2(CCCN(C(=O)C3CCCC3)C2)O1	none
NC(=O)CSc1nnc(COc2cccc3ccccc23)o1	none
Cc1nc([N+](=O)[O-])c(Sc2nc3ccc([N+](=O)[O-])cc3[nH]2)n1Cc1ccccc1	PLC-gamma1 inh 12 | PLCgamma1 ctr inactive | PLCbeta3 conf inactive
O=C(Nc1ccc(F)cc1)OCCN1C(=O)CCC12CCC(c1ccc(Cl)cc1)CC2 (configuration not stated)	none
O=C(CCc1ccccc1)N1CCCC(Nc2ccc(F)cc2)C1 (configuration not stated)	PLC-gamma1 inh 11 | PLCgamma1 ctr inactive | PLCbeta3 conf inactive
CCOc1ccc(C(=O)c2ccc([N+](=O)[O-])cc2Cl)cc1	none
CSc1cccc(NC(=O)CN(c2cccc(C)c2)S(C)(=O)=O)c1	PLC-gamma1 inh 10.9 | PLCgamma1 ctr inactive | PLCbeta3 conf inactive
Cc1cc(C)cc(C(=O)OCCCN(C)C2CN(Cc3cn(Cc4cccc(F)c4)nn3)S(=O)(=O)C2)c1 (configuration not stated)	none
CCn1c2ccccc2c2cc(NC(=O)CSc3nnc(-c4cccc(F)c4)o3)ccc21	PLC-gamma1 inh 13 | PLCgamma1 ctr inactive | PLCbeta3 conf inactive
Cc1cc(C(=O)O[C@H]2[C@H](Cc3ccccc3)NS(=O)(=O)[C@H]3C[C@@H]4C=C[C@]23O4)ccc1[N+](=O)[O-]	none
CCOCCCNC(=O)/C(C#N)=C/c1cc(OC)c(O)c([N+](=O)[O-])c1	PLC-gamma1 inh 13 | PLCgamma1 ctr inactive | PLCbeta3 conf inactive
Cc1cnc(NC(=O)c2ccncc2)s1	PLC-gamma1 inh 11 | PLCgamma1 ctr inactive | PLCbeta3 conf inactive
C=CCN1C(=O)[C@H](CC(=O)NCc2cccs2)[C@@]2(C(=O)OCC)CCCC=C12	none
COc1cccc(N2CCN(S(=O)(=O)c3ccc4c(c3)oc(=O)n4C)CC2)c1	PLC-gamma1 inh 11 | PLCgamma1 ctr inactive | PLCbeta3 conf inactive
Cc1ccc(C)c(NC(=O)C(Sc2nc3ccc(C)cc3[nH]2)c2ccccc2)c1 (configuration not stated)	none
O=C1CC(N(CCc2ccccc2)C(=S)Nc2ccccc2)C(=O)N1c1ccc(F)cc1 (configuration not stated)	none
COc1ccccc1C=NNC(=O)CSc1nc2ccccc2n1Cc1ccc(Cl)cc1	none
C=C1[C@@H]2CC[C@H]3[C@]4(C)[C@@H](O)CC[C@@](C)(C(=O)OC)[C@H]4C[C@H](O)[C@]3(C2)[C@H]1O	none
CCOC(=O)[C@@]12CCC3=C1N(CCC3)C(=O)[C@H](CC(=O)NCCC(C)C)C2	none
Cc1cccc(C)c1Nc1ncnc2ccccc12	PLC-gamma1 inh 9.7 | PLCgamma1 ctr inactive | PLCbeta3 conf inactive
Cc1ccc(OCCCn2c(CO)nc3ccccc32)cc1	none
CN1C2CC(OC(=O)C(CO)c3ccccc3)CC1C1OC12 (configuration not stated)	PLC-gamma1 inh 10! | PLCgamma1 ctr inactive | PLCbeta3 conf inactive
O=S(=O)(Nc1ccc(-c2csc(-c3ccccc3)n2)cc1)c1ccccc1	none
COc1cccc(-n2c(C)nnc2SCC#N)c1	PLC-beta3 inh 13, PLC-gamma1 inh 12 | PLCgamma1 ctr inactive | PLCbeta3 conf inactive
CCOC(=O)N1CCN(C(=O)CN(c2ccc(OCC)cc2)S(C)(=O)=O)CC1	none
CN1c2ccc(C#CC3CC3)cc2[C@@H]2[C@@H](CCN2C(=O)C2CCOCC2)[C@H]1CO	none
CCCC(=O)Nc1ccc(N2CCN(C(=O)c3cc4ccccc4o3)CC2)cc1	PLC-gamma1 inh 11 | PLCgamma1 ctr inactive | PLCbeta3 conf inactive
CN(C)c1cccc(NC(=O)C2(C)CC2(Cl)Cl)c1 (configuration not stated)	PLC-beta3 inh 16 | PLCgamma1 ctr inactive | PLCbeta3 conf inactive
CC(C)(C)C(=O)CSc1nccc(=O)[nH]1	PLC-gamma1 inh 10 | PLCgamma1 ctr inactive | PLCbeta3 conf inactive
CCn1c(N2CCC(C)CC2)nc2c1c(=O)n(C)c(=O)n2C	HGIII-sPLA2 inh 26, PLC-gamma1 inh 12 | PLCgamma1 ctr inactive | PLCbeta3 conf inactive
COc1ccc(-n2c(SCC(=O)Nc3ccccc3-c3ccccc3)nnc2-c2ccco2)cc1	none
Cc1nc(SCC(O)CCl)c([N+](=O)[O-])[nH]1 (configuration not stated)	PLC-beta3 inh 13, PLC-gamma1 inh 11 | PLCgamma1 ctr inactive | PLCbeta3 conf inactive
